# Sampled rows, rich in hits. Any-hit rate of the full collection: about 3.3%.
# HNF4A DNA FP – change in binding of human HNF4A to DNA, primary screen, biochemical, fluorescence polarization, FITC-DNA; activity change, % at 10 µM; hit rate 0.3% among 360,000; Hepatocyte nuclear factor 4-alpha (Homo sapiens), P41235; AID 1224865, 2016; 1 h; in the data active = activity change above about 30%, passing the limit was not always enough
# Fh CTSL1 inh – Fasciola hepatica cathepsin L1 inhibitors, primary screen, counter-screen for PFM18AAP inhibitor project, biochemical, QFRET, fluorogenic peptide substrate | recombinant F. hepatica cathepsin L1, Z-Leu-Arg-MCA fluorescence | inhibition, % at 5.96 µM | hit rate 0.49% among 300,000 | AID 1906, 2009;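 active = inhibition above the mean of all tested compounds plus 3 SD, set per screening campaign, cut at about 17% in these data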;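 note: 0% = plate median of test compound wells and 100% = 1 µM Z-Phe-Ala-diazomethylketone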
# TPT1 inhibitor – Candida albicans TPT1 enzyme inhibitors, primary screen, biochemical, fluorescence polarization | tRNA 2'-phosphotransferase TPT1 (Candida albicans SC5314) | recombinant caTPT1, FP RNA substrate dephosphorylation | inhibition, % at 5 µM | hit rate 0.81% among 300,000 | AID 1962, 2009;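 active = inhibition above the mean of all tested compounds plus 3 SD, set per screening campaign, cut at about 24% in these data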;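 note: plate controls were DMSO alone for no effect and ferristatin control at 100 nM for full effect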
# CendR NRP1 mod – modulators of CendR peptide binding to NRP-1, primary screen, biochemical, fluorescence polarization, uHTS; hit rate 0.85% among 360,000; inhibition, % at 25 µM; FAM-RPARPAR peptide binding to NRP-1;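 active = inhibition or corrected inhibition above about 18%, plus a signal ratio from 0.5 to 1.5, limit read from the data, passing the limit was not always enough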
# PHOSPHO1 block – PubChem AID 1565. Phosphoethanolamine/phosphocholine phosphatase (Homo sapiens), Q8TCT1. inhibition, % at 13.3 µM. hit rate 1.1% among 290,000. recombinant PHOSPHO1, absorbance phosphatase assay; in the data active = inhibition above about 60%
# Target sequence (Q8TCT1 whole entry, looked up): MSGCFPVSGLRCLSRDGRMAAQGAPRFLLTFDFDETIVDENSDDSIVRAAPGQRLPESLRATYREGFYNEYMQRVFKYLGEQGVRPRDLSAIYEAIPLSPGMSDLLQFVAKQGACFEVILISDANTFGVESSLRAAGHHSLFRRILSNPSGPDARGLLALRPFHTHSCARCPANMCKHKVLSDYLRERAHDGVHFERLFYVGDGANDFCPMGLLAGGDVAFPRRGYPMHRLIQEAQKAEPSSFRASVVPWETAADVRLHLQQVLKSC
# Rpn11 inh – Rpn11 (PSMD14) deubiquitinase inhibitors, primary screen, biochemical, fluorescence polarization, uHTS | 26S proteasome non-ATPase regulatory subunit 14 (Homo sapiens), O00487 | human 26S proteasome, Ub4-pepOG fluorescence polarization; 20S core pre-blocked with epoxomicin | inhibition, % at 20 µM | hit rate 0.59% among 360,000;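 active = inhibition at 20 µM, scaled to each plate's controls, above about 33%, limit read from the data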
# Target sequence (O00487 whole entry, looked up): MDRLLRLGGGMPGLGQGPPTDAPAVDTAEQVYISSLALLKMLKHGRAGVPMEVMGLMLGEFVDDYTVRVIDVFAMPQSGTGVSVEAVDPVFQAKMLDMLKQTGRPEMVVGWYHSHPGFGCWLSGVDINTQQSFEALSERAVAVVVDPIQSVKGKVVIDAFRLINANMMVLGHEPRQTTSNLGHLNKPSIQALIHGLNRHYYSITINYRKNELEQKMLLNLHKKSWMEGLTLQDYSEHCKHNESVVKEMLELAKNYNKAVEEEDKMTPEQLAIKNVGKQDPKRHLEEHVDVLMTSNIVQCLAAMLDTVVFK
# * = called active by the depositor; . = no result shown.
SMILES,HNF4A DNA FP,Fh CTSL1 inh,TPT1 inhibitor,CendR NRP1 mod,PHOSPHO1 block,Rpn11 inh
Oc1ccc(-c2nccc(-c3ccc(Cl)cc3Cl)n2)cc1,-1.7,0.1,4.6,40.2*,12.5,2.2
Cn1cccc1/C=N/NC(N)=S,2.1,13.2,-3.4,-3.1,47.1,-4.1
CCCc1nc2c3ccccc3ccn2c1Cc1ccc(OC)cc1C,42.7*,.,.,-107.5,.,.
CCCc1nn2c(=O)cc(COc3ccc(NC(=O)c4ccco4)cc3)nc2s1,0.6,0.8,-2.5,-5.0,63.6*,9.5
COc1ccc(OC)c(S(=O)(=O)Nc2ccc(OCC(=O)O)cc2)c1,-1.4,-3.0,-3.5,0.6,-17.6,4.3
COc1ccc(-c2nc(CS(=O)CC(=O)NC3CCCCCC3)c(C)o2)cc1 (centres undefined),4.3,0.1,1.9,2.6,64.9*,-1.0
Cc1ccc(S(=O)(=O)N2CCOCC2)cc1C(=O)OCC(=O)Nc1ccc2[nH]c(=O)[nH]c2c1,-0.5,-1.3,-5.4,-4.0,.,-2.0
Cc1nc(NCc2ccco2)c2cn[nH]c2n1,2.2,.,.,27.7*,.,2.4
CCn1c(C)c(C(=O)c2ccccc2)c(C#N)c1C(=O)O,-0.2,18.1*,-1.8,5.0,24.8,2.9
COCCn1c(N)c(N(Cc2ccccc2)C(=O)C2=COCCO2)c(=O)[nH]c1=O,1.7,0.4,-3.3,8.7,-32.5,-8.8
CCCCn1c(/C=C/c2ccco2)nc2ccccc21,3.3,0.5,22.7,-44.8,-18.6,17.9
COc1cc(C2CC(=O)N3CN(c4ccccc4C)CSC3=C2C#N)cc(OC)c1OC (centres undefined),.,2.8,2.8,.,87.5*,.
CC(=O)C(=Cc1ccc(Cl)cc1)C(=O)c1ccccc1,-2.9,.,.,22.0*,.,16.3
COc1ccc2c(c1)c(C(=O)CN1CCC(C(N)=O)CC1)c(C)n2C,-1.1,2.2,-4.3,-1.3,33.0,1.6
CCCN1CCC(NC(=O)Cc2cccc(C)c2)CC1,0.6,3.9,-1.4,-0.9,.,-0.1
Cc1ccc(OCC(=O)Nc2ccc(N3CCN(S(C)(=O)=O)CC3)cc2)cc1C,1.3,-2.3,2.9,-13.9,4.9,1.2
COCCNC(=O)CN1C(=O)COc2ccc(Cl)cc21,0.5,17.6*,-1.4,-2.1,-18.5,-15.0
CC(=O)N(/N=C1\Sc2ccccc2C1=O)c1ccc(C)cc1C,7.1,7.3,-8.3,-18.7,94.5*,9.5
CCOC(=O)c1cc(-c2ccccc2)sc1NC(=O)C(C)C,-3.2,-5.7,-0.3,4.3,-41.2,-9.2
CCCn1nc(C(=O)N2CCN(S(=O)(=O)c3ccc(C)c(C)c3)CC2)c2ccccc2c1=O,0.1,.,.,-3.6,.,-2.5
O=C(NCC1CCCCC1)c1ccc(F)c(S(=O)(=O)N2CCOCC2)c1,2.6,.,.,20.9*,.,3.5
CC[C@]12c3[nH]c4ccc(OC)cc4c3CCN1C(=O)C(CC(=O)NCCc1ccccn1)C[C@@H]2C(=O)N1CCN(C(=O)C2CC2)CC1 (some centres undefined),-0.7,.,.,1.9,.,0.5
CC(C)c1ccc(C(=O)NNC(=O)C2CC=CCC2C(=O)O)cc1 (centres undefined),-0.6,-4.2,-1.1,-1.9,14.1,-1.0
C#CCOCCOCCOCCNc1nc(N2CCN(C(=O)CCCCCCCCCCNC(=O)[C@H](CCCCN)n3cc(C[C@@H](C)CC)nn3)CC2)nc(N2CCN(C(=O)CCCCCCCCCCNC(=O)[C@H](CCCN=C(N)N)n3cc(C[C@@H](C)CC)nn3)CC2)n1,213.3,3.2,-1.5,39.6*,.,127.5*
O=C(NCc1ccccc1)C1=C[C@@H](C2CC2)C[C@@H](OCc2ccc(CO)cc2)O1,3.2,-0.8,-1.4,21.2,51.7,6.3
SMILES,HNF4A DNA FP,Fh CTSL1 inh,TPT1 inhibitor,CendR NRP1 mod,PHOSPHO1 block,Rpn11 inh
S=C(NCC1CCCO1)Nc1ccccc1 (centres undefined),-4.7,1.2,-2.5,20.7*,-25.1,4.2
O=S(=O)(NCC(c1cccnc1)N1CCN(Cc2ccccc2)CC1)c1ccc(F)cc1 (centres undefined),-0.7,0.3,0.1,-3.5,41.8,-1.2
C=CC[C@H](CC(=O)OC(C)(C)C)C(=O)OC[C@@H]1CCCN1C(=O)[C@@H](CC=C)CC(=O)N[C@H](CO)Cc1ccccc1,2.9,.,.,20.4,.,-1.7
O=C(Nc1ccccc1C(=O)NCc1ccco1)NC1CCCCC1,0.2,-2.1,-4.6,20.1*,3.7,1.6
COc1ccc(N2CCN(C(=O)CSc3nnc(-c4ccc5[nH]c(C)c(C)c5c4)o3)CC2)cc1,5.5,-0.1,-3.0,-5.2,63.6*,4.2
CN(CC(=O)Nc1cccc(F)c1)C(=O)c1cc([N+](=O)[O-])ccc1N1CCCCC1,-1.1,10.1,0.2,-2.8,.,-8.7
O=C(O)c1cn(Cc2ccccc2)c2ccc(Cl)cc2c1=O,7.3,9.7,1.0,23.2*,.,-13.6
Cc1onc(C(=O)NCc2cccs2)c1[N+](=O)[O-],6.8,4.7,2.0,8.5,-25.8,-4.3
CCC(=O)Oc1c(C(=O)CC)cc2c(C)cc(=O)oc2c1C,0.1,-7.8,1.3,-8.6,11.7,-8.9
CCN1C(=O)/C(=C\c2cn(-c3ccccc3)nc2-c2cccnc2)SC1=S,3.4,.,.,35.6*,19.2,8.3
Cc1cc2c(cc1S(=O)(=O)NC1CCCCC1C)OCC(=O)N2 (centres undefined),-1.8,0.9,2.8,39.5*,-3.7,3.5
O=C(CCN=C1NS(=O)(=O)c2ccccc21)OCc1ccccc1,-0.7,2.6,-1.7,17.7,.,-0.8
Cc1[nH]c2c(ccc3ccccc32)c1C1C(CCN)C1(C)C (centres undefined),5.6,2.4,-2.7,-20.9,-2.1,12.8
Cn1c(Cc2cccs2)nnc1SCC(=O)N1CCCc2ccccc21,6.0,-1.6,-0.1,16.0,11.5,0.8
